PubChem BioAssay AID1159580 (chemical genetic matrix, 2015)
Several values for one entry are separate records, joined by “and”; a condition that tells them apart may be missing. Equal entries are not always repeated. The whole screen tested about 5,500 compounds, of which about 2,000 (36%) were called active. About 18% were inconclusive and are not listed. Cut-off read from the data, not from the text of the source: active = normalized growth mostly below about 0.91 (no sharp cut-off); inconclusive = no clear call, values can overlap the other calls; inactive = mostly above about 0.92. The list shows a part of the results.

Assay: chemical genetic growth profiling, strain panel (AID 1159580);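 note: tested at 20 µM; growth read once vehicle control cultures reached saturation at 30 °C; 1 = growth at the plate median or of vehicle wells; lower values mean less growth of the strain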
Conditions: S. cerevisiae deletion strains, growth OD

Measured: normalized growth

Cc1ccccc1OCC(O)CO (centres undefined)
inactive: locus YAL013W, strain DEP1, stronger effect = lower value 1.02 | locus YAL021C, strain ccr4, stronger effect = lower value 0.971 | locus YAL026C, strain drs2, stronger effect = lower value 0.974 | locus YAL030W, strain snc1, stronger effect = lower value 0.967 | locus YBL061C, strain skt5, stronger effect = lower value 0.962 | locus YBR009C, strain hhf1, stronger effect = lower value 0.985 | locus YBR021W, strain FUR4, stronger effect = lower value 1.03 | locus YBR023C, strain chs3, stronger effect = lower value 0.964 | locus YBR171W, strain sec66, stronger effect = lower value 0.973 | locus YBR229C, strain ROT2, stronger effect = lower value 1.02 | locus YBR231C, strain swc5, stronger effect = lower value 0.98 | locus YBR279W, strain paf1, stronger effect = lower value 0.974 | locus YCL011C, strain gbp2, stronger effect = lower value 0.971 | locus YCL016C, strain dcc1, stronger effect = lower value 0.967 | locus YCL029C, strain bik1, stronger effect = lower value 0.998 | locus YCL061C, strain MRC1, stronger effect = lower value 0.993 | locus YCL069W, strain vba3, stronger effect = lower value 0.981 | locus YCR088W, strain abp1, stronger effect = lower value 0.969 | locus YDL005C, strain med2, stronger effect = lower value 0.976 | locus YDL035C, strain GPR1, stronger effect = lower value 1.03 | locus YDL040C, strain nat1, stronger effect = lower value 0.967 | locus YDL074C, strain BRE1, stronger effect = lower value 1.05 | locus YDL101C, strain DUN1, stronger effect = lower value 1.03 | locus YDL134C, strain PPH21, stronger effect = lower value 1.04 | locus YDL185W, strain tfp1, stronger effect = lower value 0.99 | locus YDL192W, strain arf1, stronger effect = lower value 0.991 | locus YDR001C, strain nth1, stronger effect = lower value 0.983 | locus YDR069C, strain doa4, stronger effect = lower value 0.966 | locus YDR101C, strain arx1, stronger effect = lower value 1 | locus YDR137W, strain rgp1, stronger effect = lower value 0.997 | locus YDR159W, strain sac3, stronger effect = lower value 0.977 | locus YDR162C, strain NBP2, stronger effect = lower value 1.02 | locus YDR195W, strain ref2 0.957 | locus YDR297W, strain sur2, stronger effect = lower value 0.978 | locus YDR318W, strain mcm21, stronger effect = lower value 1.01 | locus YDR334W, strain swr1, stronger effect = lower value 0.964 | locus YDR335W, strain msn5, stronger effect = lower value 0.988 | locus YDR388W, stronger effect = lower value 0.987 | locus YDR392W, strain spt3, stronger effect = lower value 0.981 | locus YDR502C, strain sam2, stronger effect = lower value 0.99 | locus YEL003W, strain gim4, stronger effect = lower value 0.97 | locus YEL037C, strain rad23, stronger effect = lower value 0.969 | locus YEL061C, strain CIN8 (second series), stronger effect = lower value 0.968 | locus YEL061C, strain CIN8, stronger effect = lower value 1.01 | locus YER015W, strain faa2, stronger effect = lower value 0.976 | locus YER016W, strain bim1, stronger effect = lower value 0.988 | locus YER110C, stronger effect = lower value 0.99 | locus YER111C, strain swi4, stronger effect = lower value 0.97 | locus YER155C, strain BEM2 (second series), stronger effect = lower value 0.969 | locus YER155C, strain BEM2, stronger effect = lower value 1.01 | locus YER167W, strain BCK2, stronger effect = lower value 1.01 | locus YFR010W, strain ubp6, stronger effect = lower value 0.972 | locus YGL078C, strain dbp3, stronger effect = lower value 1 | locus YGL086W, strain mad1, stronger effect = lower value 1.01 | locus YGL167C, strain pmr1, stronger effect = lower value 0.969 | locus YGL173C, strain kem1, stronger effect = lower value 0.969 | locus YGL227W, strain vid30, stronger effect = lower value 0.976 | locus YGL240W, strain doc1, stronger effect = lower value 0.971 | locus YGL248W, strain PDE1, stronger effect = lower value 1.03 | locus YGL253W, strain hxk2, stronger effect = lower value 0.971 | locus YGR135W, strain pre9, stronger effect = lower value 0.99 | locus YGR229C, strain SMI1, stronger effect = lower value 1.03 | locus YGR252W, strain gcn5, stronger effect = lower value 0.989 | locus YHR013C, strain ard1, stronger effect = lower value 0.965 | locus YHR027C, strain rpn1, stronger effect = lower value 0.969 | locus YHR030C, strain SLT2, stronger effect = lower value 1.01 and 0.978 | locus YHR079C, strain IRE1 (second series), stronger effect = lower value 0.992 | locus YHR079C, strain IRE1, stronger effect = lower value 0.973 | locus YHR094C, strain hxt1, stronger effect = lower value 0.986 | locus YHR129C, strain ARP1, stronger effect = lower value 1.02 | locus YHR142W, strain chs7, stronger effect = lower value 0.964 | locus YHR200W, strain rpn10, stronger effect = lower value 1 | locus YIL066C, strain RNR3, stronger effect = lower value 1.04 | locus YIL073C, strain SPO22, stronger effect = lower value 1.08 | locus YIL125W, strain kgd1, stronger effect = lower value 0.99 | locus YIR030C, strain dcg1, stronger effect = lower value 0.989 | locus YJL092W, strain hpr5, stronger effect = lower value 0.99 | locus YJL095W, strain BCK1 (second series), stronger effect = lower value 0.977 | locus YJL095W, strain BCK1, stronger effect = lower value 1.05 and 0.98 | locus YJL115W, strain asf1, stronger effect = lower value 0.977 | locus YJL129C, strain trk1, stronger effect = lower value 0.971 | locus YJL134W, strain LCB3, stronger effect = lower value 1.01 | locus YJL154C, strain vps35, stronger effect = lower value 0.973 | locus YJL164C, strain tpk1, stronger effect = lower value 0.969 | locus YJL166W, strain qcr8, stronger effect = lower value 0.978 | locus YJL168C, strain set2, stronger effect = lower value 0.991 | locus YJL187C, strain SWE1 (second series), stronger effect = lower value 1.03 | locus YJL187C, strain SWE1, stronger effect = lower value 0.979 | locus YJR043C, strain POL32, stronger effect = lower value 1.02
